From PubChem BioAssay (NCATS) come the findings set out here.

Records with an inconclusive call do not appear. Entries that show only a call come without a potency. Active and inactive are the calls of the source. Calls follow the shape of the dose curve; as a rule, active = well fitted inhibition curve with a large enough effect; inconclusive = small, poorly fitted or top-dose-only effect; inactive = no such curve, though single readings can be large or run the other way.

A short description of experiment [1]: qHTS assay for measurement of the activity of small molecule inhibitors on Zika virus induced Caspase-3 activity in human iPSC derived neural progenitor cells (hNPCs) (AID 1224857). Also: nearly all actives have a fitted effect of over 65% in size. Summed up: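 Human iPSC-derived neural progenitor cells pretreated 1 hr with compounds, then infected with Zika virus (2 FFU/cell) for 6 hours at 37 C. Caspase-3/7 measured by Caspase-Glo luminescence; % inhibition calculated from induction scaled to uninfected (0%) and infected (100%) wells.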
On the technique in general: In qHTS, concentration-response curves come from the screen itself.

Experiment [2] in a line: qHTS assay for measurement of the activity of small molecule inhibitors on Zika virus induced Caspase-3 activity in human astrocytoma cells (AID 1224859). Summed up:
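SNB-19 astrocytoma cells, 250/well, pretreated 1 h with compounds, then Zika virus at 2 FFU/cell for 6 h at 37 C; Caspase-Glo 3/7 luminescence after 30 min; percent inhibition normalised to uninfected and infected controls.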

Take `CC(C)C(=O)Nc1cccc(C(F)(F)F)c1`: the Potency entry in experiment [1] is “inactive”. In experiment [2], the result was inactive.

For `N[C@@H](Cc1cc(I)c(O)c(I)c1)C(=O)O`, the Potency result in experiment [1] is “inactive”. Moreover, in experiment [2], the result was inactive.

Turning to `Cc1ccc(C(=O)Oc2ccc(C(O)CNC(C)(C)C)cc2OC(=O)c2ccc(C)cc2)cc1` (centres undefined), the Potency result in experiment [1] is “inactive”. Further, the compound was classed as inactive in experiment [2].

As to `N#CC1(c2ccc(F)cc2)CCC(=O)CC1`, the Potency result in experiment [1] was “inactive”. The compound was called inactive in experiment [2].

In the case of `NC(N)=NCCCCN=C(N)N`, the Potency result in experiment [1] is “inactive”. In addition, in experiment [2], the compound was called inactive.

Regarding `Cc1ccc2c(Cl)cc(Cl)c(O)c2n1`, the Potency entry in experiment [1] was “inactive”. Also, the compound was called inactive in experiment [2].

Take `COc1ccc(OC(=O)N(CC(=O)O)Cc2ccc(OCCc3nc(-c4ccccc4)oc3C)cc2)cc1`: the Potency entry in experiment [1] was “inactive”. Also, the outcome in experiment [2] was inactive.

Consider `CCCC(CCC)(C(=O)OCC)C(=O)OCC`, for which, in experiment [1], the Potency entry is “inactive”. In addition, the outcome in experiment [2] was inactive.

Turning to `CC1(C)OC(=O)Nc2ccc(Br)cc21`, the Potency result in experiment [1] was “inactive”. The result in experiment [2] was inactive.

Regarding `COCCOCC(OC)OC`, the Potency entry in experiment [1] was “inactive”. Moreover, in experiment [2], the outcome was inactive.

Take `COC(=O)c1cc(S(N)(=O)=O)ccc1OC`: the Potency entry in experiment [1] was “inactive”. Moreover, the call in experiment [2] was inactive.

As for `CCCCCCCCCCCCCCCC[N+](C)(C)Cc1ccccc1`, in experiment [1], the Potency result was “inactive”. In experiment [2], the outcome was inactive.

`CCO[C@H](Cc1ccc(OCCc2ccc(OS(C)(=O)=O)cc2)cc1)C(=O)O`: the Potency entry in experiment [1] was “inactive”. Moreover, the outcome in experiment [2] was inactive.

Consider `O=C(NN1CCCC1)NS(=O)(=O)c1ccc(Cl)cc1`, for which the Potency entry in experiment [1] is “inactive”. The outcome in experiment [2] was inactive.

For the compound `CC(C)C(=O)OCc1cccc(OC(=O)[C@@H]2N3C(=O)[C@@H](NC(=O)Cc4ccccc4)[C@H]3SC2(C)C)c1`, the Potency entry in experiment [1] was “inactive”. Also, in experiment [2], the outcome was inactive.

`C/C(=N\O)[C@@H](C)NCC(C)(C)CN[C@H](C)/C(C)=N/O`: the Potency entry in experiment [1] is “inactive”. The result in experiment [2] was inactive.

`Cc1nc2n(c(=O)c1CCN1CCC(C(=O)c3ccc(F)cc3)CC1)CCS2`: the Potency result in experiment [1] is “inactive”. In addition, the outcome in experiment [2] was inactive.
